Results reported in PubChem BioAssay.
Several values for one entry are separate records, joined by “and”; a condition that tells them apart may be missing. Identical values can stand only once. Unmarked numbers belong to inactive results. No rule for the calls is given here.

What follows are compounds tested on Aerobactin synthetase IucA (Klebsiella pneumoniae hvKP1) (assay: IucA enzyme inhibition, primary screen, biochemical, Spectrum library (AID 1346200;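 also: 100% = wells without compound and 0% = wells lacking enzyme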)). Conditions: malachite green pyrophosphate, A620, at 8 µM, hits give low values.

SMILES	activity remaining
Cc1cc(C2CCCCC2)n(O)c(=O)c1	95.7%
CNc1ccccc1C(=O)N1CCc2c([nH]c3ccccc23)C1=O	106%
COc1cc(OC)c2c(c1Cl)OC1(C2=O)C(O)=CC(=O)CC1C (stereo not drawn)	107%
Cc1c(S(=O)(=O)O)oc2c1C(=O)C(=O)c1c-2ccc2c1CCCC2(C)C	127%
CN1C2CC3C[C@H]1C(O3)C2O (stereo partly drawn)	108%
CCCCC(=O)O[C@]1(C(=O)CO)[C@@H](C)CC2C3CCC4=CC(=O)C=C[C@]4(C)[C@@]3(F)C(O)C[C@@]21C (stereo partly drawn)	121%
COc1cc(OC)c2c(=O)c(-c3ccccc3)coc2c1	110%
CO[C@H]1/C=C/O[C@@]2(C)Oc3c(C)c(O)c4c(O)c(c(C=NN5CCN(C)CC5)c(O)c4c3C2=O)NC(=O)/C(C)=C\C=C\C(C)[C@H](O)[C@@H](C)[C@@H](O)[C@@H](C)[C@@H](OC(C)=O)[C@@H]1C (stereo partly drawn)	98.4%
COc1ccc(-c2oc3cc(O[C@H]4O[C@H](CO)[C@@H](O)[C@H](O)[C@H]4O)c(OC)c(O)c3c(=O)c2OC)cc1O	77.6%
C=CCCCCCCCCCCCC(O)CC(O)CO (stereo not drawn) (tested in a mixture with another compound)	85.4%
COc1ccc(-c2oc3cc(OC)c(OC)c(OC)c3c(=O)c2OC)cc1OC	83.1%
CC(C)CCCC(C)C1CCC2C3C[C@@H](O)[C@@]4(O)C[C@@H](O)CC[C@]4(C)C3CC[C@]12C (stereo partly drawn)	123%
Nc1ccc(C(=O)O)c(O)c1 (tested in a mixture with another compound)	86.3%
COc1cc(NC(C)CCCN)c2ncccc2c1 (stereo not drawn)	123%
CN1CCC(=C2c3ccccc3Sc3ccccc32)CC1	119%
COC(=O)C[C@H]1C2(C)CC34OC5(C)O[C@@]6([C@H](OC(C)=O)C(OC(C)=O)[C@]7(C)C(/C(=C(/O)C(C)C)C(=O)O[C@H]7c7ccoc7)[C@@]6(O5)[C@H](OC(C)=O)[C@@]3(O)C2OC(=O)C(C)C)[C@]14C (stereo partly drawn)	104%
CC1CCC2(OC1)OC1CC3C4CCC5C[C@@H](O)CCC5(C)C4=CCC3(C)C1[C@@H]2C (stereo partly drawn)	95.7%
NC(=O)NC(=O)Cc1ccccc1	93%
COC(=O)C[C@@H]1C2(C)C(=O)[C@@H](CC3=C4CC(O)O[C@@H](c5ccoc5)[C@]4(C)CCC32)[C@H](O)C1(C)C (stereo partly drawn)	128%
CC(=O)O[C@H]1C[C@@H](OC(C)=O)C(C)(C)C2C[C@@H](O)[C@]3(C)C(CC[C@@]4(C)[C@H](c5ccoc5)OC(=O)[C@H]5O[C@]543)[C@]21C (stereo partly drawn)	94.5%
COc1ccc(-c2coc3c(OC)c(OC)cc(O)c3c2=O)cc1	105%
CC(C)NCC(O)COc1cccc2ccccc12 (stereo not drawn)	105%
CCCSc1ccc2nc(NC(=O)OC)[nH]c2c1	111%
OCC(O)C(O)C(O)CO (stereo not drawn)	112% and 92.5%
OCc1ccccc1O[C@@H]1O[C@H](CO)[C@@H](O)[C@H](O)[C@H]1O	101%
Cc1cc(=O)c2c(O)cc(O)c(C)c2o1	99.3%
CO/N=C(/C(=O)NC1C(=O)N2C(C(=O)OC(C)OC(C)=O)=C(COC(N)=O)CSC12)c1ccco1 (stereo not drawn)	114%
CC(=O)Oc1ccccc1C(=O)Oc1ccccc1C(=O)O	97.5%
